# TSG101-PTAP inh – blocks PTAP/TSG101 interaction to inhibit HIV-1 budding; Q99816; Fluorescence polarization, FITC-PTAP peptide / Tsg101 binding; Potency, µM (top dose mostly 115 µM), for inactives: at the highest dose activity change, negative = inhibition, actives largely listed as inhibitors; 340,000 tested, under 10 active; AID 493005; active = well fitted inhibition curve with a large enough effect in the main read-out, with a control signal flat, not every such curve was filed as active; inconclusive = small, poorly fitted or top-dose-only effect, or effect the other way, or a change in a side signal; inactive = no such curve, though single readings can be large or run the other way; note: % of control where 0% means no effect
# Target sequence (Q99816 whole entry, looked up): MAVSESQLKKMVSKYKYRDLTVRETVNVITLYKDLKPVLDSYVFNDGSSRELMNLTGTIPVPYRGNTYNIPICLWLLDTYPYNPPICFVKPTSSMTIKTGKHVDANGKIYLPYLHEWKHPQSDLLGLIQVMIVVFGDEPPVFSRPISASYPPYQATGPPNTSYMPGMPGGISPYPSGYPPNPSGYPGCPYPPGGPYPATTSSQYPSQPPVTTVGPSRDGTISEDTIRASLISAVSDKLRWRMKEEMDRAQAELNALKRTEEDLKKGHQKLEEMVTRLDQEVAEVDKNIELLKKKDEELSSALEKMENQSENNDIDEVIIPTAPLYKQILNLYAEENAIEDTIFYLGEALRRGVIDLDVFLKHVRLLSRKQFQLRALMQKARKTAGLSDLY
#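 Steps: Tsg101 binding domain dispensed (10 uM final), compounds pinned in DMSO, FITC-labeled PTAP-motif peptide added (50 nM final); after 20 min binding at room temperature, polarization measured.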
# PINK1 modulator – changes PINK1 expression; Potency, µM (top dose mostly 76.6 µM), inactives show at the top dose activation (PINK1 increase), actives largely listed as activators; PINK1 immunofluorescence, high-content cytometry, 24 h; actives 0.2% (n = 410,000); active = well fitted activation curve with a large enough effect; inconclusive = small, poorly fitted or top-dose-only effect; cell line not stated here; note: % of control where 0% means no effect; nearly all actives have a fitted effect of over 65% in size
#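 Stable cell line, 250 cells/well, 12 h attachment; compounds pinned at 5 concentrations, 24 h; CCCP control. Fixed with nuclear dye, primary antibodies 12 h at 10 degrees C, secondary plus cell stain; laser-scanning cytometer read.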
# KB-3-1 cytotox – kills parental KB-3-1 adenocarcinoma cells; KB-3-1 viability, CellTiter-Glo ATP luminescence, 72 h; Potency, µM (titrated, usually from 46.1 µM), most hits filed as cytotoxic; actives 1.4% (n = 400,000); note: % is set by controls: 0 for no effect and ±100 for the full control effect; nearly all actives have a fitted effect of over 60% in size
#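 Multi-concentration cytotoxicity screen in KB-3-1 cells grown in DMEM lacking phenol red with 10% FBS. After 72 h at 37 °C with compound, ATP-dependent luminescence was recorded.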
# MCF10A rereplic – DNA re-replication induction in MCF 10a cells. MCF 10A DNA re-replication, Hoechst nuclear intensity, 48 h. Potency, µM (series often up to 46.1 µM), for inactives: at the top dose activity, positive = re-replication, usual class: activators. actives 2.9% (n = 350,000). AID 624296; note: % of control where 0% means no effect; nearly all actives have a fitted effect of over 50% in size
# SW480 rereplic – induces DNA re-replication in SW480 colon adenocarcinoma cells | SW480 DNA re-replication, Hoechst DNA content imaging, 48 h | Potency, µM (highest dose often 46.1 µM), inactives show at the top dose re-replication activation, most hits filed as activators | actives 1.8% (n = 340,000) | AID 624297; note: % of control where 0% means no effect; nearly all actives have a fitted effect of over 55% in size
#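 Readout is total intensity of Hoechst-stained nuclei, excited at 405 nm and collected at 500-530 nm. Compound treatment lasted 48 hr at 37 C in 5% CO2 before staining.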
# KB-V1 cytotox – KB-V1 MDR subline cytotoxicity; KB-V1 MDR cells viability, CellTiter-Glo, 72 h; Potency, µM (doses to about 46.1 µM), actives largely listed as cytotoxic; actives 3.4% (n = 400,000); AID 1347076; note: % is set by controls: 0 for no effect and ±100 for the full control effect; nearly all actives have a fitted effect of over 60% in size
#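 Following 72 h at 37 degrees C with compound, KB-V1 cell viability was read by CellTiter-Glo luminescence, medium being phenol-red-free DMEM plus 10% FBS; concentration-response parameters came from normalized, curve-fitted qHTS data.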
# * marks the source's active call; other numbers are inactive results; i = inactive; u = inconclusive; x = not tested or not shown; [ ] = remark or other dose. Sampled rows, rich in hits. Any-hit rate of the full collection: about 6.8%. Unless noted, calls come from the whole dose curve; as a rule, active = well fitted curve in the direction sought with a large enough effect; inconclusive = small, poorly fitted or top-dose-only effect, or another doubt; inactive = no such curve, though single readings can be large; an effect the other way counts as inactive or inconclusive. Potency is the fitted concentration of half-maximal effect.
SMILES,TSG101-PTAP inh,PINK1 modulator,KB-3-1 cytotox,MCF10A rereplic,SW480 rereplic,KB-V1 cytotox
COc1ccc(OC)c(-c2cc(C(=O)NCc3cccs3)no2)c1,x,-3.2%[38.3 µM],i,u,22.5%,16.4µM*
COc1ccc(N(CC(=O)N2CCc3ccccc32)S(=O)(=O)c2c(C)noc2C)cc1,-1.0%,-1.1%[38.3 µM],u,u,0.0%,10.3µM*
Cc1cc(O)cc2c(=O)c3ccccc3sc12,-1.4%,1.0%,i,18.4µM*,u,u
Cc1ccc(N2CCN(C(=O)c3cn(C)c4ccc(S(=O)(=O)N5CCCC5)cc4c3=O)CC2C)cc1 (stereo not given),x,-0.6%,x,x,x,x
COc1ccc(/C=C/C(=O)c2c(C)cc(C)[nH]c2=O)c2ccccc12,u,3.1%,u,18.4µM*,u,i
CC(C)(C)C(=O)Cn1ncc(N2CCCC2)c(Br)c1=O,-1.7%,-0.5%,i,2.0%,-1.1%,i
CC(=O)c1ccc(N2CCN(c3ncnc4onc(C)c34)CC2)cc1,x,-2.4%,20.6µM*,x,x,u
COc1ccc(OC)c(CC(=O)NC(c2ccccc2)c2ccccc2)c1,-0.1%,5.0%,i,5.1%,-1.8%,i
CCCN(CCC)CCCNC(=O)c1sc2nc3n(c(=O)c2c1C)CCC3,x,-1.0%,i,x,x,i
Cc1ccc(NC(=O)CSc2nc(-c3ccc(F)cc3)cc(C(F)(F)F)c2C#N)cc1,x,1.5%,i,x,x,i
COC(=O)c1cc(COc2ccc3oc(C)c(C(=O)OC)c3c2)c(C)o1,-2.6%,4.0%[38.3 µM],i,14.6µM*,18.4µM*,u
Cc1csc(NC(=O)COCC(=O)O)c1-c1nc2ccccc2s1,-2.4%,-0.9%,i,u,-64.9%,i
Cc1sc(NC(=O)c2ccc(=O)n(C)n2)nc1-c1ccccc1,1.6%,3.0%,i,23.1µM*,-86.6%,i
CCc1ccc(-c2nc(SCC(=O)NCCOC)c(-c3ccc(C)cc3)[nH]2)cc1,x,0.0%,i,x,x,i
CC(C)C(c1nnnn1C(C)(C)C)N1CCC(Cc2ccccc2)CC1 (stereo not given),5.9%,u,i,20.6µM*,7.5%,u
COc1cccc(/C=N/NC(=O)c2ccc([N+](=O)[O-])cc2Cl)c1O,0.7%,1.3%,i,u,u,9.2µM*
COc1ccc(-c2ccc3c(c2)c(-c2cccs2)c(-c2cc(OC)cc(OC)c2)n3C)cc1,0.1%,2.2%,i,1.9%,-9.9%,i
CCOc1ccccc1CNC(=O)c1cc2oc3ccccc3c2n1CC,0.0%,-0.7%,u,18.4µM*,3.9%,u
COc1ccc2oc(-c3ccc(C)c(NC(=O)c4cccnc4)c3)nc2c1,x,0.0%,i,x,x,u
O=C(NCc1ccccc1)c1ccc(Cn2cc(C(F)(F)F)ccc2=O)cc1,-5.0%,9.2%[38.3 µM],i,4.4%,-9.9%,13µM*
O=C1c2ccccc2NC(c2cccc(F)c2)N1Cc1ccco1 (stereo not given),-7.8%,-6.3%[38.3 µM],i,u,-1.7%,i
CCOc1ccc(CCNC(=O)Cn2c(-c3cccs3)cc3cc(F)ccc32)cc1OCC,x,17.2%,6.51µM*,x,x,u
Cc1cccc2c(N3CCCC3)nc(CNS(=O)(=O)c3ccc4ccccc4c3)nc12,x,-1.3%,x,x,x,x
Cc1ccc(S(=O)(=O)N2CCN(C(=O)Cc3ccc4c(c3)OCCO4)CC2)cc1C,0.3%,0.7%,i,-3.5%,1.5%,4.11µM*
Cc1cccc(C(=O)N[C@H](C(=O)Nc2nc3ccccc3[nH]2)C(C)C)c1,-3.0%,4.9%,5.17µM*,5.8µM*,5.8µM*,u
SMILES,TSG101-PTAP inh,PINK1 modulator,KB-3-1 cytotox,MCF10A rereplic,SW480 rereplic,KB-V1 cytotox
CCOC(=O)c1cc2c(=O)n3ccccc3nc2n(C)c1=NC(=O)c1c(-c2c(F)cccc2Cl)noc1C,2.2%,1.1%,i,23.1µM*,1.3µM*,i
C=CCNC(=S)N/N=C/c1ccc(OCc2ccccc2Cl)cc1,-5.4%,16.4%[38.3 µM],i,u,7.31µM*,i
Cc1cccc(C(=O)OCC(=O)NCc2cccs2)c1,-19.0%,3.0%,i,13.2%,-7.6%,i
CCc1cc(-c2cnnn2Cc2ccccc2)ccc1-c1cn(CC(C)C)nn1,x,26.3%,u,x,x,10.3µM*
Cn1c(-c2ccc(S(=O)(=O)N3CCCC3)cc2)csc1=Nc1ccc(Cl)c(Cl)c1,x,0.8%,x,x,x,x
Cc1cc(NC(=O)CSc2c(C)[nH]c3ccccc23)no1,-0.8%,1.2%,i,15.2%,-3.1%,i
CCCCNC(=S)Nc1ccc(Cl)cc1,0.8%,3.4%,i,14.7%,2.8%,16.4µM*
COc1ccc(NC(=O)CCS(=O)(=O)c2ccccc2Cl)cc1S(=O)(=O)Nc1ccc(Cl)cc1,0.4%,3.5%,i,16.4µM*,u,u
Cc1ccc(NC(=O)c2cccc(N3C(=O)C4C5CCC(C5)C4C3=O)c2)c(C)c1 (stereo not given),0.1%,2.5%,i,-1.3%,32.6%,4.11µM*
CN(Cc1cc(Br)cc(Br)c1N)C1CCCCC1,x,x,x,26.6µM*,u,x
CCOC(=O)/C(C#N)=C/c1cc2ccccc2nc1Cl,-3.2%,-2.2%[38.3 µM],i,3.4%,u,i
Cn1c2ccccc2c2ncn(CCC3=CCCCC3)c(=O)c21,-0.9%,-2.6%,i,u,2.3%,16.4µM*
COc1ccccc1C(CNC(=O)c1ccc(OCc2c(C)noc2C)cc1)N1CCCC1 (stereo not given),0.0%,-0.9%,u,u,-17.6%,u
COc1ccc(-c2oc3cccnc3c2C#CCO)cc1,1.0%,-1.4%,i,-46.8%,2.5%,i
C#CCOCCOCCOCCNc1nc(N2CCN(C(=O)CCCCCCCCCCNC(=O)[C@@H](CCSC)n3cc(CCO)nn3)CC2)nc(N2CCN(C(=O)CCCCCCCCCCNC(=O)[C@@H]([C@H](C)O)n3cc(C)nn3)CC2)n1,0.2%,2.9%,i,16.4µM*,-2.1%,i
Nc1c(C(=O)Nc2ccc(F)cc2)sc2nc(-c3ccco3)ccc12,-0.9%,9.9%,i,u,u,i
O=c1[nH]ncc(N/N=C\c2cccnc2)c1Cl,-1.5%,1.2%,i,7.0%,-13.1%,u
Cc1ncc2c(c1CNC(=O)c1ccccc1F)CCN(C(=O)c1ccc3c(c1)OCCO3)C2,x,4.9%,x,x,x,x

# Compound activity from PubChem.
